# PMC5540273 (PLoS ONE, 2017)
# What was measured:
# Conditions in all cases: concentration: 1 μM, replicates: in singlicate; n = 1
# PIP5K1A = tested on: PIP5K1A
# PIP5K1C = tested on: PIP5K1C
# PIP5K2B = tested on: PIP5K2B
# PIP5K2C = tested on: T1, PIP5K2C
# T1 construct: gene PIP4K2C
# PKAC-alpha = tested on: T2, PKAC-alpha
# T2 construct: gene PRKACA
# PKAC-beta = tested on: T3, PKAC-beta
# T3 construct: gene PRKACB
# PKMYT1 = tested on: PKMYT1
# PKN1 = tested on: PKN1
# PKN2 = tested on: PKN2
# PLK1 = tested on: PLK1
# PLK2 = tested on: PLK2
# PLK3 = tested on: PLK3
# PLK4 = tested on: PLK4
# PRKCD = tested on: PRKCD
# PRKCE = tested on: PRKCE
# PRKCH = tested on: PRKCH
# PRKCI = tested on: PRKCI
# PRKCQ = tested on: PRKCQ
# PRKD1 = tested on: PRKD1
# PRKD2 = tested on: PRKD2
# 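Also: KINOMEscan kinase panel screen.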
Compound,%Inh (PIP5K1A) [%],%Inh (PIP5K1C) [%],%Inh (PIP5K2B) [%],%Inh (PIP5K2C) [%],%Inh (PKAC-alpha) [%],%Inh (PKAC-beta) [%],%Inh (PKMYT1) [%],%Inh (PKN1) [%],%Inh (PKN2) [%],%Inh (PLK1) [%],%Inh (PLK2) [%],%Inh (PLK3) [%],%Inh (PLK4) [%],%Inh (PRKCD) [%],%Inh (PRKCE) [%],%Inh (PRKCH) [%],%Inh (PRKCI) [%],%Inh (PRKCQ) [%],%Inh (PRKD1) [%],%Inh (PRKD2) [%]
COc1ccc(NC(=O)c2ccoc2)cc1-c1ccc(C(=O)NCC2CC2)cc1 [GW810437],7,0,0,0,15,15,0,0,0,50,34,28,8,9,41,0,6,0,0,0
Nc1ncc(-c2ccc3nccc(-c4ccncc4)c3c2)cc1S(=O)(=O)N1CCCCC1 [GSK1693850],0,40,0,62,1,0,0,9,0,76,30,27,0,15,31,36,9,0,0,4
CN(C)CCNS(=O)(=O)c1ccc(-c2ccnc3[nH]ccc23)cc1 [GSK977620],8,32,0,0,98.4,97.7,14,9,56,0,0,0,1,83,88,82,21,62,0,10
Cc1ccc(NC(=O)c2ccnc(N3CCCCC3)c2)cc1-c1ccc(C(=O)NCC2CC2)cc1 [GW775610],0,5,0,14,0,10,8,0,0,0,0,0,24,9,9,0,6,2,0,0
Cn1cc(-c2cnc(N)c3c(-c4ccc5c(c4)CCN5C(=O)Cc4ccccc4)csc23)cn1 [GSK2593074],0,0,1,0,9,0,8,0,7,0,41,16,19,9,0,0,0,0,6,0
Cl.Cl.NC(CNC(=O)c1cc(Br)c(-c2ccnc3[nH]ccc23)s1)c1ccccc1 (stereo not shown) [GSK1322949],74,85,86,57,98.4,97.2,16,14,33,15,74,48,41,76,93.1,92.6,36,74,0,24
CC(C)c1nc(-c2ccc(F)c(NS(=O)(=O)c3c(F)cccc3F)c2)c(-c2ccnc(Nc3ccc(N4CCOCC4)nc3)n2)s1 [GSK1804250],0,46,9,78,1,0,4,59,12,15,0,0,99.8,8,7,21,39,0,93.6,99.4
O=C(Nc1n[nH]c2nc(-c3ccccc3O)ccc12)C1CC1 [SB-711880],0,77,0,43,0,0,7,0,0,0,0,0,0,25,0,0,27,0,0,5
CCn1c(-c2nonc2N)nc2c(-c3ccccc3)ncc(OCCCN)c21.O=C(O)C(F)(F)F.O=C(O)C(F)(F)F [GSK260205],35,87,10,29,97.6,97.7,0,84,0,0,0,0,0,97.9,97.3,95.6,69,93,91.2,93.6
CC(C)c1nc(-c2cccc(NS(=O)(=O)c3c(F)cccc3F)c2)c(-c2ccnc(Nc3ccc(N4CCOCC4)nc3)n2)s1.Cl [GSK1723980],0,20,18,85,0,0,0,16,0,0,0,0,100,0,0,2,20,27,93.9,99.4
Cl.O=C(Nc1ccc(Oc2ccc3[nH]c(NC(=O)c4ccco4)nc3c2)cc1)Nc1cc(C(F)(F)F)ccc1F [GW683134],0,10,0,0,0,8,0,7,0,0,0,0,0,4,0,0,0,9,0,0
Cc1ccc(O)cc1Nc1ccnc2ccc(C(C)(C)C)cc12 [GW856805],0,0,0,0,43,0,14,0,14,63,29,15,27,17,31,3,39,0,0,13
Cc1ccc(NC(=O)c2cccc(N3CCCCC3)c2)cc1-c1ccc(C(=O)NCC2CC2)cc1 [GSK1917008],0,25,8,0,0,14,0,17,0,0,0,0,0,10,3,19,5,0,0,0
CN(c1ccc(F)c(NC(=O)c2cccc(OC(C)(C)C#N)c2Cl)c1)c1ccc2nc(NC(=O)C3CC3)sc2n1,34,0,3,0,17,0,4,4,0,0,0,0,0,0,0,16,4,5,0,3
COc1cccc2c(-c3ccncc3)c(-c3ccc(F)cc3)nn12 [GW468513],0,64,6,26,23,31,0,6,0,0,0,0,0,6,25,30,26,41,29,20
CCNc1nccc(-c2c(-c3ccc(F)cc3)ncn2C2CCN(C)CC2)n1,0,0,0,0,20,0,0,0,0,0,0,0,0,6,31,0,0,0,40,0
O=C(O)C(F)(F)F.O=c1[nH]ccc2nc(N[C@@H]3CCNC3)nc(Nc3cc(Cl)cc(Cl)c3)c12 [GSK2188764],75,75,86,85,20,35,8,83,81,81,26,16,81,99.6,100,97.4,85,95.1,82,93.4
O=C(Nc1n[nH]c2nc(-c3ccccc3)ccc12)C1CC1 [SB-708999],46,84,12,34,4,0,0,11,0,16,0,0,17,0,2,24,27,0,0,7
O=C(Nc1n[nH]c2nc(-c3cccc(O)c3)ccc12)C1CC1 [SB-711805],32,98,8,0,3,0,0,0,24,0,11,14,31,1,83,0,13,0,0,20
COC(=O)Nc1nc2ccc(Oc3ccc(NC(=O)Nc4cc(C(F)(F)F)ccc4F)cc3)cc2[nH]1.Cl [GW654607],0,30,34,16,0,6,0,39,16,0,0,0,0,4,12,8,21,16,28,3
